Holding throughout (experiment): NCI-60 one-dose screen, 48 h (100 = growth as untreated, 0 = no growth, -100 = all killed)
Experiment [1] deals with DU-145 prostate. The conditions noted are these: 10 µM unless noted.
The subject of experiment [2] is K-562 leukemia. The conditions noted are these: 10 µM unless noted.
Experiment [3] deals with MALME-3M melanoma. The conditions noted are these: 10 µM unless noted.
Experiment [4] concerns MDA-MB-231 breast. The conditions noted are these: 10 µM unless noted.
Experiment [5] relates to RXF 393 renal. As to conditions: 10 µM unless noted.
The subject of experiment [6] is SF-268 CNS. The conditions noted are these: 10 µM unless noted.
The test system of experiment [7] is SF-295 CNS. As to conditions: 10 µM unless noted.
In experiment [8] the test system is UACC-257 melanoma. As to conditions: 10 µM unless noted.
Experiment [9] deals with M14 melanoma. The conditions noted are these: 10 µM unless noted.
Experiment [10] deals with HCT-15 colon. The conditions noted are these: 10 µM unless noted.
Experiment [11] deals with SNB-19 CNS. The conditions noted are these: 10 µM unless noted.
Experiment [12] deals with U251 CNS. The conditions noted are these: 10 µM unless noted.
In experiment [13] the test system is PC-3 prostate. The conditions noted are these: 10 µM unless noted.
The test system of experiment [14] is SK-MEL-5 melanoma. As to conditions: 10 µM unless noted.
For experiment [15], the system named is UACC-62 melanoma. As to conditions: 10 µM unless noted.
Experiment [16] concerns LOX IMVI melanoma. The conditions noted are these: 10 µM.
The subject of experiment [17] is SK-MEL-28 melanoma. As to conditions: 10 µM unless noted.
Experiment [18] deals with SF-539 CNS. As to conditions: 10 µM unless noted.
In experiment [19] the test system is HT29 colon. The conditions noted are these: 10 µM unless noted.
Experiment [20] deals with SNB-75 CNS. The conditions noted are these: 10 µM unless noted.

The panel holds about 83,000 compounds, 20% with a hit somewhere; the sample as a whole holds those more often.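 Compound tested at a single concentration for 48 hours in 96-well plates; a percent growth value below 10 was scored as active.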 Unmarked numbers belong to inactive results. Activity calls are given as the source filed them.

With `Cc1oc2c(C)c3oc(=O)cc(C)c3cc2c1CCl`, the growth in experiment [1] was 72.8%; in [2], 59%; in experiment [3], 95.8%; in experiment [4], 81.7%; in [5], 83.6%; in experiment [6] it was 75.9%. Also, the growth in experiment [7] is 87%; in experiment [8], 88.9%; in [9] it was 93.2%; in experiment [10], 91.8%; in experiment [11] it was 81.5%; in experiment [12], 82.9%. The growth was 91% in [13]; 77.6% in experiment [14]; 44.3% in [15]; 56.6% in experiment [16]; 93.3% in [17].

In the case of `Cc1cc(C)c(C#N)c(Sc2nc(C)c([N+](=O)[O-])c(C)c2C#N)n1`, the growth is 41.7% in experiment [1]; 14.5% in [2]; 36.1% in experiment [3]; 91.4% in experiment [4]; 55.2% in experiment [5]; 81.6% in experiment [6]. The growth is 84.1% in [7]; 49.5% in experiment [18]; 54.2% in experiment [9]; 58.8% in experiment [10]; 35.8% in [19]; 66% in experiment [20]. Further, the growth was 98.4% in [11]; 77.1% in [13]; 66.8% in [15]; 1.66% (active) in experiment [16]; 78.7% in [17].

`Fc1ccc(NCCS)cc1`: the growth is 107% in [1]; 101% in [2]; 108% in experiment [3]; 102% in [4]; 108% in experiment [5]; 102% in [6]. Besides, the growth in experiment [18] is 103%; in experiment [8], 102%; in [9] it was 103%; in experiment [10], 105%; in experiment [19], 111%; in [20] it was 80.4%. Moreover, the growth was 107% in experiment [11]; 97.9% in [12]; 99.1% in experiment [13]; 106% in experiment [15]; 91.7% in experiment [16].

Consider `NC(=S)Nc1ccc2c(c1)Cc1ccccc1-2`, for which the growth in experiment [1] was 108%; in experiment [2], 82%; in [3], 88.4%; in experiment [4], 69.5%; in experiment [5], 102%; in experiment [6], 90.5%. Moreover, the growth in experiment [7] is 98.7%; in [8] it was 69.9%; in [9], 99.7%; in [10] it was 95.7%; in experiment [19], 87.8%; in experiment [20], 73.8%. Also, the growth was 87.7% in experiment [11]; 83.7% in experiment [12]; 71% in experiment [13]; 88.9% in experiment [14]; 77.3% in experiment [15]; 91.4% in experiment [16]. The growth in experiment [17] is 103%.

Regarding `N=C(N)Sc1cccc[n+]1[O-]`, the growth in experiment [1] was 35.5%; in experiment [2] it was 33.2%; in experiment [3], 22.2%; in [4] it was 59.6%; in experiment [5], 22.2%; in experiment [6] it was 62.6%. For the same compound, the growth in experiment [7] was 68.7%; in [8], 58%; in experiment [9], 18.4%; in [10], 32.8%; in experiment [19], 50.3%; in experiment [20], 61.5%. The growth is 59% in [11]; 41.5% in [12]; 38.1% in experiment [13]; 56.2% in experiment [14]; 23.2% in experiment [15]; -30.9% (active) in [16]. Further, the growth in experiment [17] is 26.1%.

Turning to `O=S(=O)(O)c1cnccn1`, the growth in experiment [1] was 110%; in experiment [2], 106%; in experiment [3], 108%; in experiment [4] it was 108%; in experiment [5], 114%; in [6] it was 102%. Besides, the growth in [7] was 101%; in experiment [18] it was 97.2%; in experiment [9], 100%; in experiment [10] it was 103%; in experiment [19] it was 94.7%; in experiment [20], 92.9%. For the same compound, the growth in experiment [11] was 104%; in [12], 102%; in experiment [13], 82.6%; in [14], 104%; in [15], 99.4%; in experiment [16], 98%. For the same compound, the growth in experiment [17] was 107%.

Take `CC1C(c2ccccc2)OCCN1C(=S)Nc1ccc(S(=O)(=O)N2CCCCC2)cc1` (stereo not given): the growth was 104% in [1]; 109% in [2]; 96.5% in experiment [3]; 86% in [4]; 95.5% in experiment [5]; 109% in [6]. Moreover, the growth in experiment [7] was 99.2%; in experiment [8], 91.5%; in experiment [9], 94.5%; in experiment [10] it was 97.2%; in experiment [19] it was 87.5%; in experiment [20], 100%. Besides, the growth in experiment [11] was 102%; in experiment [12], 93%; in experiment [13] it was 97.7%; in experiment [14], 88.7%; in experiment [15], 88.9%; in experiment [16], 58.9%. For the same compound, the growth in experiment [17] was 108%.

For the compound `CCN1CCCC(Nc2cc(C)nc(/N=C(/N)Nc3ccc(Cl)c(Cl)c3)n2)C1` (stereo not given), the growth was 30.3% in experiment [1]; -69.2% (active) in [2]; -70.6% (active) in [3]; -56.6% (active) in experiment [4]; -81.3% (active) in experiment [5]; -54.4% (active) in experiment [6]. The growth in experiment [18] is -73.7% (active); in [8], -84.9% (active); in experiment [9], -77.9% (active); in experiment [10], -37.2% (active); in [19], -46.9% (active); in experiment [20], -76.8% (active). Moreover, the growth was -17.5% (active) in experiment [11]; -82.4% (active) in experiment [12]; 7.05% (active) in experiment [13]; -97.6% (active) in experiment [14]; -80.7% (active) in experiment [15]; -61.5% (active) in experiment [16].

The values are drawn from PubChem BioAssay (NCI).
